In PubChem BioAssay (NCI) one finds growth data, which are given here for 14 molecules.

Among the test systems are T-47D breast; BT-549 breast; MDA-MB-435 melanoma; SW-620 colon; MCF7 breast; HCT-116 colon; HCC-2998 colon; KM12 colon.
Holding throughout (assay): NCI-60 one-dose screen, 48 h (100 = growth as untreated, 0 = no growth, -100 = all killed)
Conditions in all cases: 10 µM unless noted

The panel holds about 83,000 compounds, 20% with a hit somewhere; the sample as a whole holds those more often.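 Cell lines were cultured in 96-well plates, exposed to a single compound concentration, and assessed for percent growth 48 hours later.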 Unmarked numbers belong to inactive results. Activity calls are given as the source filed them. Rule for the calls: active = growth percent below 10; inactive = the rest.

Regarding `COCCCNS(=O)(=O)c1ncnc2nc[nH]c12`, the growth is 105% in the assay on T-47D breast; 123% in the assay with BT-549 breast; 107% with MDA-MB-435 melanoma; 101% with SW-620 colon; 112% with MCF7 breast; 93.5% in the assay on HCT-116 colon. In addition, the growth is 102% with HCC-2998 colon and 95.7% with KM12 colon.
Regarding `COc1ccc2nc(N/N=C(\C)c3ccccn3)cc(C)c2c1`, the growth with T-47D breast was 0.953% (active); in the assay on BT-549 breast it was -87.8% (active); in the assay with MDA-MB-435 melanoma, -94.9% (active); in the assay on SW-620 colon, -68% (active); with MCF7 breast it was -74.6% (active); with HCT-116 colon it was -68.7% (active). For the same molecule, the growth is -68.3% (active) in the assay on HCC-2998 colon and -35.7% (active) in the assay with KM12 colon.
For the molecule `CCCc1n(Cc2ccc3ccccc3c2)cc[n+]1Cc1ccc2ccccc2c1`, the growth is -3.21% (active) with T-47D breast; -32.2% (active) with BT-549 breast; -50.8% (active) with MDA-MB-435 melanoma; 8.13% (active) with SW-620 colon; -16.7% (active) with MCF7 breast; 1.39% (active) with HCT-116 colon. For the same molecule, the growth in the assay on HCC-2998 colon was -22.9% (active); in the assay on KM12 colon, -63.7% (active).
As for `Cc1cc(C(=O)Nc2ccc3cc(CN4CCOCC4)ccc3n2)c(C)n1-c1ccccc1`, the growth in the assay on T-47D breast was -2.49% (active); in the assay on BT-549 breast, -1.74% (active); in the assay with MDA-MB-435 melanoma it was 4.74% (active); in the assay with SW-620 colon it was 64.1%; in the assay with MCF7 breast, 7.41% (active); with HCT-116 colon it was 29.4%. Besides, the results for the growth with HCC-2998 colon and in the assay with KM12 colon were 50.8% and 11%, respectively.
In the case of `CC(C)Sc1nc(-c2ccc(Br)cc2)c(C#N)c(N2CCCCC2)n1`, the growth in the assay on T-47D breast was 94.3%; with BT-549 breast, 109%; in the assay on MDA-MB-435 melanoma, 95.7%; in the assay with SW-620 colon, 102%; in the assay with MCF7 breast it was 93.1%; in the assay with HCT-116 colon it was 100%. For the same molecule, the growth is 121% in the assay with HCC-2998 colon and 95.9% in the assay with KM12 colon.
Consider `CCOC(=O)c1sc(NC(=O)COc2cccc(/C=C3\CCc4cc(OC)ccc4C3=O)c2)nc1C`, for which the growth in the assay on T-47D breast is 84.8%; in the assay on BT-549 breast, -23.3% (active); in the assay on MDA-MB-435 melanoma, 8.01% (active); with SW-620 colon, 36.4%; with MCF7 breast it was 18.9%; in the assay with HCT-116 colon it was 46.5%. In addition, the results for the growth with HCC-2998 colon and in the assay with KM12 colon were 32.3% and 34.7%, respectively.
As to `Cc1cc(-c2ccccc2)cc(C)n1`, the growth in the assay on T-47D breast is 114%; in the assay on BT-549 breast it was 113%; in the assay with MDA-MB-435 melanoma it was 105%; in the assay on SW-620 colon, 109%; in the assay with MCF7 breast, 93.5%; with HCT-116 colon, 104%. Besides, the growth with HCC-2998 colon is 107%; in the assay with KM12 colon it was 112%.
As for `COc1cccc(C2=NN(C(C)=O)C(c3cc(OC)c(OC)c(OC)c3)C2)c1` (configuration not stated), the growth with T-47D breast is 35.2%; in the assay with BT-549 breast, 7.16% (active); in the assay on MDA-MB-435 melanoma, -28.2% (active); with SW-620 colon it was 17.3%; in the assay on MCF7 breast, 3.81% (active); with HCT-116 colon, 26.9%. Also, the results for the growth with HCC-2998 colon and in the assay with KM12 colon were 15.7% and 35.9%, respectively.
As to `COc1ccc2c(c1)sc1nc(-c3ccc(N(C)C)cc3)cn12`, the growth in the assay on T-47D breast was 68.7%; with BT-549 breast it was 99%; in the assay with MDA-MB-435 melanoma it was 104%; with SW-620 colon, 104%; with MCF7 breast it was 84%; with HCT-116 colon, 91.7%. Moreover, the growth in the assay with HCC-2998 colon was 92%; with KM12 colon, 75.8%.
With `COC(=O)c1cc2c(/C=C3/NC(=S)NC3=O)coc2n1C`, the growth in the assay on T-47D breast was 80.3%; with BT-549 breast it was 72.9%; with MDA-MB-435 melanoma it was 94.7%; in the assay with SW-620 colon, 96.6%; in the assay with MCF7 breast, 81.3%; in the assay on HCT-116 colon it was 96.8%. Moreover, the growth with HCC-2998 colon was 103%; with KM12 colon it was 96.5%.
In the case of `O=C1/C(=C/c2ccccc2Cl)CCc2ccccc21`, the growth was 105% in the assay with T-47D breast; 108% in the assay with BT-549 breast; 95.4% with MDA-MB-435 melanoma; 110% with SW-620 colon; 87.9% in the assay on MCF7 breast; 99.5% in the assay with HCT-116 colon. The growth in the assay with HCC-2998 colon is 102%; in the assay on KM12 colon, 108%.
Turning to `C(=C1c2ccccc2-c2ccccc21)c1ccccn1`, the growth with T-47D breast is 63.8%; in the assay on BT-549 breast, 58.8%; in the assay with MDA-MB-435 melanoma it was -7.78% (active); with SW-620 colon, 32.7%; in the assay on MCF7 breast it was 38%; with HCT-116 colon, 43.5%. Moreover, the growth with HCC-2998 colon was 80.6%; in the assay on KM12 colon it was 39.6%.
With `CCN(CC)c1ccc(C(=C2C=CC(=[N+](CC)Cc3cccc(S(=O)(=O)O)c3)C=C2)c2ccc(N(CC)Cc3cccc(S(=O)(=O)O)c3)cc2)cc1`, the growth in the assay with T-47D breast is 8.92% (active); in the assay on BT-549 breast it was 46.6%; in the assay on MDA-MB-435 melanoma, 41.5%; in the assay with SW-620 colon, 22.9%; with MCF7 breast, 52.1%; with HCT-116 colon, 3.12% (active). Also, the growth with HCC-2998 colon is 21%; in the assay on KM12 colon, 3.78% (active).
For the molecule `Cn1ccnc1C(=O)/C=C/c1ccc(C(=O)Nc2nc3ccccc3[nH]2)cc1`, the growth is 49.6% in the assay on T-47D breast; 5.05% (active) in the assay on BT-549 breast; 18.8% in the assay with MDA-MB-435 melanoma; 5.35% (active) in the assay with SW-620 colon; 19.5% in the assay on MCF7 breast; 23.1% in the assay on HCT-116 colon. Moreover, the growth in the assay on HCC-2998 colon is 45.4%; with KM12 colon, 14.4%.
